# Test results reported in paper PMC4151992.
# Key:
# Experiment in all cases: cross-link between two proteins
# [1] = molecular target: Small ribosomal subunit protein eS1A (UniProt P33442)
# [2] = molecular target: Small ribosomal subunit protein eS4A (UniProt P0CX35)
# [3] = molecular target: Small ribosomal subunit protein eS6A (UniProt P0CX37)
# [4] = molecular target: Small ribosomal subunit protein eS7A (UniProt P26786)
# Chain of Small ribosomal subunit protein eS7A (P26786 whole entry): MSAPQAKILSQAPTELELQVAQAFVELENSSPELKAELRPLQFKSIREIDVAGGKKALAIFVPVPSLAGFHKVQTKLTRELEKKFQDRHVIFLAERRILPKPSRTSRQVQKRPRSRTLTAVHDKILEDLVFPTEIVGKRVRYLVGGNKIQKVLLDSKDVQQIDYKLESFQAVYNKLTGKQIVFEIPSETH
# Chain of Small ribosomal subunit protein eS6A (P0CX37 whole entry): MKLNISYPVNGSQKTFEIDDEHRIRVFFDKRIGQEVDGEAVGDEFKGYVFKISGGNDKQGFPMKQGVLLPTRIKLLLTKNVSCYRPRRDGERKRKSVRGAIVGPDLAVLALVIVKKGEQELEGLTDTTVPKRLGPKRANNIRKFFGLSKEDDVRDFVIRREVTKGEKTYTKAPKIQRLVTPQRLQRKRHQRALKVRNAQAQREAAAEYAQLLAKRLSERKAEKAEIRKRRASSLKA
# Chain of Small ribosomal subunit protein uS8A, P0C0W1 (P0C0W1 whole entry): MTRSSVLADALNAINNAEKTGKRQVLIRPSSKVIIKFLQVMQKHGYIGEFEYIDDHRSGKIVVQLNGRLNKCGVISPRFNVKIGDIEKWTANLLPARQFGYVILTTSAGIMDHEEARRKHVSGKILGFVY
# Chain of Small ribosomal subunit protein eS1A (P33442 whole entry): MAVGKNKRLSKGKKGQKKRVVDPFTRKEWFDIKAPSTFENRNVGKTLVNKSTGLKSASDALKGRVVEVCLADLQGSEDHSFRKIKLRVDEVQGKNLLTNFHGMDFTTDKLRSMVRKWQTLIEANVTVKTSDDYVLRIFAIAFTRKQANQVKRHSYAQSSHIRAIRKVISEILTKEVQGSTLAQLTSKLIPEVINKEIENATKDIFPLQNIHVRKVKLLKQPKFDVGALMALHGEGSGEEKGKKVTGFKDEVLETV
# Chain of Small ribosomal subunit protein eS4A (P0CX35 whole entry): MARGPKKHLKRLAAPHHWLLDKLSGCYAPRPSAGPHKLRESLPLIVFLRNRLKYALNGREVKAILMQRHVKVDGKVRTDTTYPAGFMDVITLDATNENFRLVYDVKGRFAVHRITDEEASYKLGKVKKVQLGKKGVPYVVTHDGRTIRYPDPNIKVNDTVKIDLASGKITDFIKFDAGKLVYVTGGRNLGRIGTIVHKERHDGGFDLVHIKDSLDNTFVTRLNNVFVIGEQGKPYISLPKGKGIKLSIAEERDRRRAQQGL
substance,measurement,setting,value
"Small ribosomal subunit protein uS11A, P06367",listed as a hit,[1],yes
"Small ribosomal subunit protein eS24A, P0CX31",listed as a hit,[2],yes
"Small ribosomal subunit protein eS4A, P0CX35",listed as a hit,[3],yes
"Small ribosomal subunit protein uS8A, P0C0W1",listed as a hit,[4],yes
